In the library only some 3.5% were active in any assay of this set; here they are far more common.
GPR151 ag – human GPR151 activation; activation, % at 11.2 µM; PathHunter beta-arrestin GPR151 cells, luminescence; 650,000 compounds, 1% hits; AID 1508602; in the data active = activation above about 4.9%;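 also: 0% = median of compound wells and 100% = cells with positive control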
TEAD-YAP inh – TEAD-YAP interaction inhibition. AID 1259422. inhibition, % at 9.12 µM. 640,000 compounds, 1.4% hits. HEK-TIYL cells, TEAD-Gal4/YAP UAS-luciferase luminescence; in the data active = inhibition above about 32%;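 also: 0% = median of test compound wells and 100% = reference inhibitor wells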
FBW7 act – activators of human E3 ligase FBW7; Q969H0; AID 1259310; 650,000 compounds, 0.13% hits; normalized activity (activation), % at 26.1 µM; AlphaScreen FBW7–phospho-cyclin E peptide binding, activator screen; in the data active = normalized activity above about 1.9%;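 also: purified mutant Fbw7 with reduced substrate affinity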
MITF inh – human MITF inhibition, primary screen; AlphaScreen MITF homodimerization, bead proximity signal; inhibition, % at 2.6 µM; 650,000 compounds, 0.91% hits; in the data active = inhibition above about 50%;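 also: 0% = vehicle wells with protein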
Target sequence (O75030 whole entry, looked up): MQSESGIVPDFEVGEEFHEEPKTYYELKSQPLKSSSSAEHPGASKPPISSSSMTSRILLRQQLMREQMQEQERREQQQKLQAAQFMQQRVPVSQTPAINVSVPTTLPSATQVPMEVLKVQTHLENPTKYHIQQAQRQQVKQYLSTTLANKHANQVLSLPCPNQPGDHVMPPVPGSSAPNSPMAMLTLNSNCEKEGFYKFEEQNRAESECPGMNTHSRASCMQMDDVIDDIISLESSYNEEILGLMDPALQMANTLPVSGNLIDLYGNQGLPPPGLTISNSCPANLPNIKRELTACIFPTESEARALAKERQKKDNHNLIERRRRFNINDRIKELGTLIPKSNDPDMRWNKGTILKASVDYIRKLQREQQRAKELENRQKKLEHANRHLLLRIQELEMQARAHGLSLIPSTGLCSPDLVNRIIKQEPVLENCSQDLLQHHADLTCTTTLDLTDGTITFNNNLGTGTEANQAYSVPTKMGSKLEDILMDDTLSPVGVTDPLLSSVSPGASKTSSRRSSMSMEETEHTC
GPR151 confirm – human GPR151 activation, confirmation screen. shares compounds with GPR151 ag. GPR151 PathHunter beta-arrestin cells, luminescence, 90 min; % of EA-reagent control over plate median. activation, % at 11.2 µM. 6,700 tested, under 10 active;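 active = mean percent activation across replicates above the confirmation screen cutoff of 4.91%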
GPR119 ag – activates human GPR119 in a GPR151 counter-screen. shares compounds with GPR151 ag. GPR119 PathHunter beta-arrestin cells, luminescence, 90 min; 0 = compound-well median, 100 = enzyme-acceptor control. activation, % at 11.2 µM. 6,700 compounds, 0.3% hits;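 active = mean percent activation in the counterscreen above 29.09%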;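 also: counterscreen on off-target GPR119 to flag nonselective hits from the GPR151 activator screen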
The depositor's hits bear a star; x = no result given.

SMILES	GPR151 ag	TEAD-YAP inh	FBW7 act	MITF inh	GPR151 confirm	GPR119 ag
COCCN1C(=O)CC[C@@]23C1=NC(C(=O)OC)=C(C(=O)OC)[C@@H]2N(C)c1ccccc13	6.9*	x	0.1	15.0	0.7	7.9
COC(=O)c1cc(Br)ccc1NC(=O)c1ccc(Cl)cc1	-0.5	5.1	0.5	1.0	x	x
CCOC(=O)c1ccc(NC(=O)CNC(=O)c2ccccc2)cc1	14.6*	1.8	0.6	7.2	-1.5	-4.4
CC(=O)N1CCc2c(sc(NC(=O)Cc3cccc4ccccc34)c2C(N)=O)C1	1.9	-4.0	0.0	5.1	x	x
Cc1ccc(-n2ncc3c(=O)n(Cc4cccnc4)cnc32)cc1	6.6*	-13.8	0.2	15.2	-0.1	0.1
O=C(O)COc1ccc(N2C(=O)c3ccc(-c4nc5ccccc5c(=O)o4)cc3C2=O)cc1	7.2*	0.0	0.1	-1.8	-0.4	-3.3
CC(=O)Nc1ccc(NC(=S)NC(=O)c2cccc(Cl)c2)cc1	1.8	-22.8	0.3	0.9	x	x
CCOC(=O)c1c(C)c(C(=O)Nc2ccc(C(=O)OC)cc2)c(C)n1CC	0.8	-4.5	-0.2	3.3	x	x
O=S(=O)(NCC1COC2(CCCC2)O1)c1ccc(Cl)cc1 (stereo unspecified)	-0.8	10.4	-0.1	2.6	x	x
CC(=O)Nc1ccc(Nc2cc(N3CCCC3CO)ncn2)cc1 (stereo unspecified)	5.2*	-19.3	-0.1	-1.9	1.3	-8.8
O=c1cnn(-c2ccccc2)c(-c2ccccc2)c1	6.7*	-7.2	0.0	1.8	-0.4	-2.5
CC(C)n1cnc2c(NCCc3ccc(O)cc3)nc(-c3cccc(N)c3)nc21	-0.1	11.6	0.1	7.8	x	x
CCc1c(C)c2ccc(OCC(=O)OC)c(C)c2oc1=O	5.1*	6.3	0.1	1.9	-0.1	-7.5
COc1cccc(CNC(=O)CSc2nc3c(oc4ccccc43)c(=O)n2CCCOC(C)C)c1	6.5*	1.3	-0.1	2.4	-0.6	-12.6
CC(C)c1ccc(-n2cc(-c3ccc(C(=O)N4CCCC4)cn3)cn2)cc1	6.2*	18.6	0.3	7.5	-0.3	7.1
COc1cccc(/C=C/c2nc3ccccc3c(=O)n2-c2ccc(NC(C)=O)cc2)c1OC	5.6*	3.4	-0.3	0.0	0.9	16.5
O=C(O)CCC(=O)Nc1ccc(-c2nc3cc4ccccc4cc3[nH]2)cc1	-0.4	-33.2	-0.1	-2.1	x	x
CN(C)CCCSC(=N)N	0.3	x	0.1	10.6	x	x
O=C(O)Cc1c(-c2ccccc2)c2cc(Br)ccc2[nH]c1=O	0.9	1.0	0.0	-4.5	x	x
CCN(CC)C(=O)NCc1noc2ccccc12	5.3*	-6.8	0.5	0.2	0.7	5.7
Cc1cc2nnc(SCC(=O)Nc3sc4c(c3C#N)CCCCC4)n2c2ccccc12	5.9*	-2.4	0.1	11.7	0.8	13.3
C/C(=N\NC(=O)c1cnccn1)c1cccs1	-2.3	-14.1	0.0	-365.9	x	x
CCOC(=O)c1c(NC(=O)CSc2nnc3ccccn23)sc2c1CCCC2	6.8*	-2.0	0.0	10.7	1.2	6.2
COc1cccc(CN2CCNC(=O)C2CC(=O)NCCCOC(C)C)c1OC (stereo unspecified)	-0.3	-2.9	0.1	-5.5	x	x
COc1ccc(OC)c(CNCc2ccc3c(c2)OCO3)c1	-1.0	-8.6	0.0	36.9	x	x
SMILES	GPR151 ag	TEAD-YAP inh	FBW7 act	MITF inh	GPR151 confirm	GPR119 ag
CC(C)NC(=O)CCc1nnc2n(Cc3ccc(F)cc3)c(=O)c3ccccc3n12	8.0*	4.9	0.7	14.1	0.7	12.5
Cc1ccc(/C=N/Nc2ccc(Cl)c(C(=O)O)c2)o1	-1.1	-64.5	0.3	17.7	x	x
CCOC(=O)COc1cccc(/C=C2\Oc3cc(OC)ccc3C2=O)c1	0.2	-1.1	0.2	5.5	x	x
O=C(NCc1ccccc1)c1cnc(-c2ccccc2)s1	6.6*	-38.4	-0.2	7.3	-0.3	-14.0
OC1CCC(Nc2ccc3ncc(-c4ccc5ccccc5c4)n3n2)CC1 (stereo unspecified)	0.7	-0.2	-0.3	-14.8	x	x
CC(C)CCN1C(=O)CC(NNC(=O)c2ccc(F)cc2)C1=O (stereo unspecified)	5.7*	-8.0	0.1	-0.1	0.7	2.1
CCCCCn1cc2c(c1-c1ccc(OC)cc1)c(=O)n(C)c(=O)n2C	2.2	-3.2	-0.1	-2.1	x	x
CCOc1ccc(NC(=O)CSC2=C(C#N)C(c3ccco3)C(C(=O)Nc3ccccc3)=C(C)N2)cc1 (stereo unspecified)	5.0*	20.8	0.1	2.8	-0.7	-7.2
COc1ccc(-c2csc(Nc3cccc(C)c3)n2)cc1[N+](=O)[O-]	-0.7	5.1	-0.3	7.0	x	x
CN1C(=O)/C(=C/c2cccs2)SC1=Nc1cccc(C(=O)O)c1	-0.5	4.0	0.0	1.9	x	x
COc1ccccc1C(=O)COC(=O)C1(C)CC1(Cl)Cl (stereo unspecified)	7.6*	-30.6	0.1	-2.2	2.4	12.6
Cc1c(C(=O)Nc2cc(Sc3ccc(F)cc3)cc([N+](=O)[O-])c2)sc2ncn(Cc3ccccc3F)c(=O)c12	5.1*	5.4	0.3	18.8	2.0	12.1
O=C(CCn1c(=O)oc2ccccc21)N1CCc2c(nc(N3CCCC3)[nH]c2=O)C1	5.1*	6.3	-0.1	9.7	0.1	3.8
O=C(c1cccc(Cl)c1)N1CCN(c2ccc([N+](=O)[O-])cc2)CC1	1.9	8.3	-0.3	-0.3	x	x
COc1ccc2nc(NC(=O)c3sc4ccccc4c3Cl)sc2c1	-0.4	-9.0	-0.1	-7.8	x	x
CC(=O)c1cccc(NC(=O)C(C)NS(=O)(=O)c2ccc(F)cc2)c1 (stereo unspecified)	6.3*	-7.0	0.0	-4.4	0.8	5.2
CCOC(=O)C1=CN(C)C=C(C(=O)OCC)C1c1cccc(OC)c1OCC	-1.3	14.6	1.1	8.9	x	x
O=C(Nc1ccc(Br)cc1)C1CC(=O)N(c2cccc([N+](=O)[O-])c2)C1 (stereo unspecified)	-0.3	2.7	0.0	22.8	x	x
COc1cc(OC)c(CN2CCc3nnc(C4CCCO4)n3CC2)c(OC)c1 (stereo unspecified)	5.3*	-12.1	0.0	-5.5	-0.4	3.8
CCN(Cc1ccccc1)C(c1ccccn1)c1nnnn1C(C)(C)C (stereo unspecified)	-0.2	3.9	0.1	12.9	x	x
CC1CCCCC1Nc1ccc([N+](=O)[O-])cc1C#N (stereo unspecified)	-0.1	-3.1	-0.1	0.5	x	x
COc1cc(/C=N/NC(=O)Cn2nnc(-c3ccccc3)n2)cc2sc(=O)oc12	8.0*	9.0	0.0	5.1	-0.1	4.4
C/C(=N\NC(=O)CC1(C)OCCO1)c1oc(C)cc1C	0.4	5.6	-0.2	-9.2	x	x
Cc1cc(-n2cccn2)ccc1CN1CCN(C2CCCCC2)C(CCO)C1 (stereo unspecified)	1.7	6.4	-0.1	0.7	x	x
CCOCCCNC(=O)c1cc2cc3ccc(OC)cc3nc2o1	-0.5	-20.1	0.1	0.9	x	x
COc1ccc(C2CC(=O)c3c([nH]c(C(=O)OCCSC)c3C)C2)cc1 (stereo unspecified)	1.5	-3.4	0.3	17.9	x	x
